According to PubChem BioAssay:
Calls of active or inactive are those of the source.

Key:
Albumin (Bos taurus) = Albumin (Bos taurus) (UniProt P02769); assay: bovine serum albumin binders on microarray, profiling panel, artefact control for SMM control protein annotation, biochemical, small-molecule microarray, Alexa647 label, 635/667 nm fluorescence (AID 1118); details: BSA-A647 binding, fluorescence 635 nm, higher = more signal;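 also: score merges 667 nm emission intensity and signal-to-noise per printed compound spot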
Sequence of Albumin (Bos taurus) (P02769 whole entry, looked up): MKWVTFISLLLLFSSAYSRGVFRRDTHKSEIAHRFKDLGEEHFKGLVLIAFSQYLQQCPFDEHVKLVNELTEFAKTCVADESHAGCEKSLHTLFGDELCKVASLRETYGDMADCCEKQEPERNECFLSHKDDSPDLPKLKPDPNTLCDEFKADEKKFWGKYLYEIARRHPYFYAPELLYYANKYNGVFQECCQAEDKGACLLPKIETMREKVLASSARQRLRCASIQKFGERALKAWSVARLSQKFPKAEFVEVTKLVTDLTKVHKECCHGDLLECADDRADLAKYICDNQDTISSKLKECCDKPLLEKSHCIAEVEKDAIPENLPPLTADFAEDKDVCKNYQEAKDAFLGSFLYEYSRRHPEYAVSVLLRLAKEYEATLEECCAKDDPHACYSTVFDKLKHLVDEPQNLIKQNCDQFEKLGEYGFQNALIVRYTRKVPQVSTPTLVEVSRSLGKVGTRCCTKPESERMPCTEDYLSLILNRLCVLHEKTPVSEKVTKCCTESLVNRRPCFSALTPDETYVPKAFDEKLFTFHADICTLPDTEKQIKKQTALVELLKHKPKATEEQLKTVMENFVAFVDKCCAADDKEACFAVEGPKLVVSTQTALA

[1] = small-molecule microarray binders of probe aXIP, primary screen, biochemical, NeuroSMM set, 635/667 nm fluorescence (AID 1119); details: higher = more signal, called active from +8 up or from −8 down;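 also: probe is the protein aXip251-270 applied at 1 µg/mL to compound-printed slides; binding of probe to printed compounds measured as 667 nm fluorescence plus signal to noise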
[2] = small-molecule binders of probe aNOTCH3, primary screen, biochemical, small-molecule microarray, 635/667 nm fluorescence (AID 1120); details: higher = more signal;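 also: probe is a biotin-tagged antibody raised against NOTCH3 rather than NOTCH3 protein; score merges spot fluorescence near 667 nm with spot signal to noise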
[3] = small-molecule binders of probe aNOTCH2, primary screen, biochemical, small-molecule microarray, 635/667 nm fluorescence (AID 1121); details: higher = more signal;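 also: score merges feature fluorescence read at 667 nm with its signal to noise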
[4] = biological target: Carbonic anhydrase 2 (Homo sapiens) (UniProt P00918); assay: CAII small-molecule binders, profiling panel, biochemical, small-molecule microarray, Alexa647-labelled CAII (AID 1122); details: CAII-A647 binding fluorescence, higher = more signal
[5] = COS7 lysate on small-molecule microarray, probe aHis, 635 nm (AID 1123); details: COS7 cell lysate, fluorescence, higher = more signal;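 also: z-score combines 667nm fluorescence intensity with signal-to-noise per printed compound spot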
[6] = compound binding in COS7 lysate, probe aLAP1, primary screen, cell lysate, small-molecule microarray (AID 1124); details: probe aLAP1, fluorescence, higher = more signal;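 also: lysate comes from COS7 cells expressing LAP1 and is applied at 0.3 µg/mL; score merges spot fluorescence near 667 nm with signal-to-noise over triplicate slides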
Sam68 (KHDRBS1) = assay: Sam68 small-molecule binders, primary screen, biochemical, small-molecule microarray, 635 nm fluorescence (AID 1125); details: small-molecule microarray binding, higher = more signal;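 also: score merges 667 nm channel intensity with signal to noise over triplicate slides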
[7] = tested on: Chordin-like protein 2 (CHRDL2); assay: CHRDL2 small-molecule binders, primary screen, biochemical, small-molecule microarray, 635 nm fluorescence (AID 1126); details: small-molecule microarray binding, fluorescence 635 nm; higher = more signal;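 also: printed compound slides probed with Chrdl2 protein at 4 µg/mL for 1 h at 4 C; score merges 667 nm emission intensity with signal to noise over three replicate slides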
[8] = biological target: Concanavalin-A (Canavalia ensiformis) (UniProt P02866); assay: ConA small-molecule binders, primary screen, artefact control for SMM control protein annotation, biochemical, small-molecule microarray, Alexa647 label, 635 nm (AID 1127); details: ConA-A647 binding fluorescence, higher = more signal;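 also: z combines 667 nm emission intensity with signal-to-noise across three replicate slides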
Sequence of Concanavalin-A (Canavalia ensiformis) (P02866 whole entry, looked up): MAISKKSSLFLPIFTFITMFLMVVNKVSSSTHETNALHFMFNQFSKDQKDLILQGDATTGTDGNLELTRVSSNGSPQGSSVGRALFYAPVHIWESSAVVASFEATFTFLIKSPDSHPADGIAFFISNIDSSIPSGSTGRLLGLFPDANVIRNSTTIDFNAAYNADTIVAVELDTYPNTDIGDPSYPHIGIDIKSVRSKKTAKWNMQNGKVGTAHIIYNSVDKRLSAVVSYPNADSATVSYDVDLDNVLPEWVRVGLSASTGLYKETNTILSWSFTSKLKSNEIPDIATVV

[9] = anti-His antibody binders, primary screen, artefact control for SMM control protein annotation, biochemical, small-molecule microarray, 635 nm fluorescence (AID 1128); details: anti-His Alexa647 antibody binding, higher = more signal;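 also: score merges feature fluorescence with signal-to-noise for each printed compound spot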
[10] = tested on: Human papillomavirus type 1a E7 protein (residues 1-88); assay: HPV1a E7 small-molecule binders, primary screen, biochemical, small-molecule microarray, residues 1-88, 635 nm (AID 1129); details: small-molecule microarray binding, fluorescence 635 nm; higher = more signal
[11] = biological target: Focal adhesion kinase 1 (Homo sapiens) (UniProt Q05397); assay: small-molecule microarray binders of FAK, primary screen, biochemical, 635/667 nm fluorescence, BSA, DTT (AID 1130); details: PTK2 binding, 635 nm fluorescence, higher = more signal;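 also: composite of spot emission at 667 nm and signal to noise over triplicate slides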
Sequence of Focal adhesion kinase 1 (Homo sapiens) (Q05397 whole entry, looked up): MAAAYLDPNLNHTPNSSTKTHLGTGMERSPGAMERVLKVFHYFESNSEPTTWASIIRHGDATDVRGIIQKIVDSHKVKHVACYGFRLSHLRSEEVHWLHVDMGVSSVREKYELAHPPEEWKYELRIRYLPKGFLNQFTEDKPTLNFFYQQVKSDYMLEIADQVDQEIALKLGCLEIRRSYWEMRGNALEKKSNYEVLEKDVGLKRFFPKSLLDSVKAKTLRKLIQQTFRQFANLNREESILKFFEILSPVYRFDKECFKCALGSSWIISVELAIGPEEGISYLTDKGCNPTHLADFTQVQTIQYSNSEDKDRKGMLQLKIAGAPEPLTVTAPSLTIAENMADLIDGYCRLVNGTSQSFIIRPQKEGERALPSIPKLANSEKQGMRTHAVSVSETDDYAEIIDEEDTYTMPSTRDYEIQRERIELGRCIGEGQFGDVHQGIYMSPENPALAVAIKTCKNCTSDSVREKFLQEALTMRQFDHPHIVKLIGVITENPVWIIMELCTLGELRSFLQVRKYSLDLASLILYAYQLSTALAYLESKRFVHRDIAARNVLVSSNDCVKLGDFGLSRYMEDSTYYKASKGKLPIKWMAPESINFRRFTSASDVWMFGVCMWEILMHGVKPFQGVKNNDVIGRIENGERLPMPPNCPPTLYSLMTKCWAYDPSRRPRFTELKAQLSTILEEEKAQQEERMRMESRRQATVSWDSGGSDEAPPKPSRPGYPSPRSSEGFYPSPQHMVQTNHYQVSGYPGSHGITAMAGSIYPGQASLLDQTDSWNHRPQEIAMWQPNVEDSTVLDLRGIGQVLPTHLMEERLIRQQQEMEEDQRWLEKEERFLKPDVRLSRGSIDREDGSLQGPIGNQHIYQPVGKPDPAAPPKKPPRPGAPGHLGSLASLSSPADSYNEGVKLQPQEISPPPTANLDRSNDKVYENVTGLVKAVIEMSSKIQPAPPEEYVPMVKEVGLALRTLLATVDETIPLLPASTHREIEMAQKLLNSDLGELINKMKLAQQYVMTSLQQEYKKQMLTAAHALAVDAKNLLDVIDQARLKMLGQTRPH

[12] = tested on: Fibrinogen (Alexa647-labelled); assay: fibrinogen binders on compound microarrays, profiling panel, artefact control for SMM control-protein annotation, biochemical, small-molecule microarray, 635/667 nm fluorescence (AID 1131); details: fibrinogen-A647 binding fluorescence, higher = more signal;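 also: z-score merges 667 nm fluorescence with per-spot signal-to-noise over triplicate slides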
[13] = biological target: Follistatin (Homo sapiens) (UniProt P19883); assay: follistatin binders on small-molecule microarrays, primary screen, biochemical, small-molecule microarray, 635/667 nm fluorescence (AID 1132); details: FST binding, 635 nm fluorescence, higher = more signal
Sequence of Follistatin (Homo sapiens) (P19883 whole entry, looked up): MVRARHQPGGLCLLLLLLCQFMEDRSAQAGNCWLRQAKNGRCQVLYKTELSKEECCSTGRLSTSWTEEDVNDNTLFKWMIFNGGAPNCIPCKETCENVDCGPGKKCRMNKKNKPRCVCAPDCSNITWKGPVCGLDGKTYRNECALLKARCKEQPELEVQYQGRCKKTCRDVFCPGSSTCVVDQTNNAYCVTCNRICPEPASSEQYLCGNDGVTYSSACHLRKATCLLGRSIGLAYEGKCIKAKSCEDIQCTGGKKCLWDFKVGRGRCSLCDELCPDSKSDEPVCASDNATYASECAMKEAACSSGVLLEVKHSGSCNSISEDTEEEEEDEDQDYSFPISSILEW

[14] = biological target: Fibroblast growth factor 2 (Homo sapiens) (UniProt P09038); assay: FGF2 binders on small-molecule microarrays, primary screen, biochemical, small-molecule microarray, 635/667 nm fluorescence (AID 1133); details: small-molecule microarray binding, FGF2, fluorescence 635/667; higher = more signal
Sequence of Fibroblast growth factor 2 (Homo sapiens) (P09038 whole entry, looked up): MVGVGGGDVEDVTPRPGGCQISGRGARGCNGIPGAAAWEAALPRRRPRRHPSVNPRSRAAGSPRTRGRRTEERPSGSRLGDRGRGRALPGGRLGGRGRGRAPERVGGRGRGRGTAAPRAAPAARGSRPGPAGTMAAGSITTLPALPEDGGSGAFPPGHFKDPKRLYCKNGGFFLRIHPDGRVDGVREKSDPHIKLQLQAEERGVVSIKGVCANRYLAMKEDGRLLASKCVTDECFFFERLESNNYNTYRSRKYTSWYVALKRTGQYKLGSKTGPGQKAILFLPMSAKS

[15] = mitochondrial membrane potential change in A549 cells, profiling panel, cell-based, JC-1 fluorescence, basal, 24 h, 100 nL (AID 1138); details: higher = more signal;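 also: A549 lung adenocarcinoma cells under basal conditions with no added stimulus; test concentration not given here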
Lefty1 = Lefty1 binders on small-molecule microarrays, primary screen, biochemical, small-molecule microarray, 635/667 nm fluorescence (AID 1139); details: small-molecule microarray binding, fluorescence 635/667; higher = more signal
[16] = tested on: wheat germ agglutinin (Triticum aestivum), Alexa647-labelled; assay: wheat germ agglutinin binders on compound microarrays, profiling panel, artefact control for SMM control-protein annotation, biochemical, small-molecule microarray, 635/667 nm fluorescence (AID 1140); details: WGA-A647 binding, 635 nm fluorescence, higher = more signal;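 also: score merges 667 nm feature emission with signal to noise over triplicate slides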
[17] = biological target: Luciferin 4-monooxygenase (Photinus pyralis) (UniProt P08659); assay: firefly luciferase enzyme inhibitors, primary screen, biochemical, luminescence, purified enzyme, 2006 set (AID 1141); details: SteadyGlo luminescence, 30 min, higher = more signal, called active from +8 up or from −8 down;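 also: cell-free assay with purified firefly luciferase at 100 ng per well in PBS; test concentration not given here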
Sequence of Luciferin 4-monooxygenase (Photinus pyralis) (P08659 whole entry, looked up): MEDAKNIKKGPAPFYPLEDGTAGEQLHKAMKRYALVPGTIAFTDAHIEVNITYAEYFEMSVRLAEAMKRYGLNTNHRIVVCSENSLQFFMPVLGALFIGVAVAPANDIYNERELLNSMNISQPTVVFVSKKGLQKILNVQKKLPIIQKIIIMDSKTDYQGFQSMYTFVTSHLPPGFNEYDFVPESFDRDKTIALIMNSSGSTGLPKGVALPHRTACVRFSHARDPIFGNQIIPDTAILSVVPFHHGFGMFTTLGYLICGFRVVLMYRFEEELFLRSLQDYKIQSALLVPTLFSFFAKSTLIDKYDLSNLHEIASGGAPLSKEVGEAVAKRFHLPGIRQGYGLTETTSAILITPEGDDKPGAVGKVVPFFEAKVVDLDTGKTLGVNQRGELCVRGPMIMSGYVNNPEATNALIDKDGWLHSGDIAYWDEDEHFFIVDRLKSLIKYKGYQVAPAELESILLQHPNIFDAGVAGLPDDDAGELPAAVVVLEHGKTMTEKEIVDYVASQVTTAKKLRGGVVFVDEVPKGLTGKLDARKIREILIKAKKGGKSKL

Structure (SMILES) | composite z-score (Albumin (Bos taurus)) | composite Z-score [1] | composite z-score [2] | composite z-score [3] | composite z-score [4] | composite z-score [5] | composite z-score [6] | composite z-score (Sam68 (KHDRBS1)) | composite z-score [7] | composite z-score [8] | composite z-score [9] | composite z-score [10] | composite z-score [11] | composite z-score [12] | composite z-score [13] | composite z-score [14] | z-score [15] | composite z-score (Lefty1) | composite z-score [16] | z-score [17]
COCCCNC(=O)[C@@]1(Sc2ccc(C)cc2)CC(=O)N(C2Cc3ccccc3C2)[C@@H]1c1ccc(CO)cc1 | 0.0753 | 1.23 (inactive) | -0.157 | -0.181 | 0.748 | 0.537 | 0.352 | 0.209 | -1.86 | 0.163 | 0.72 | 0.336 | -0.296 | -0.841 | -1.22 | -1.35 | -0.318 | -1.1 | -1.47 | 0.925 (inactive)
COC(=O)[C@@]1(Cc2ccc(F)cc2)[C@H]2c3cc(C(=O)N4CCCC4)n(CCc4c[nH]c5ccccc45)c3C[C@H]2CN1C(=O)c1ccccc1 | 1.11 | -0.263 (inactive) | 0.558 | 0.184 | 0.795 | 3.17 | 1.76 | 1.3 | 0.291 | 0.984 | 1.56 | 1.26 | 1.27 | 0.97 | 0.867 | 0.577 | 0.775 | -0.627 | 0.816 | 2.04 (inactive)
CC1CC/C=C\[C@H]2OC34C=CCN(Cc5ccccc5)C(=O)[C@H]3N(C(CO)C(C)C)C(=O)[C@@H]4C2C(=O)O1 (stereo not given in full) | -1.39 | -0.263 (inactive) | 0.0666 | -0.0418 | 0.821 | 0.152 | 0.219 | -0.271 | -0.398 | -0.355 | -0.696 | -1.03 | -0.475 | -0.798 | -0.528 | -0.81 | 1.32 | -0.722 | 0.389 | -1.15 (inactive)
C=C(COC)C(=O)CC[C@@H](OC(C)=O)c1cccc(OCCO)c1 | -0.693 | -0.0662 (inactive) | -0.0647 | -0.125 | 0.59 | -0.591 | -0.621 | -0.873 | -0.109 | -0.797 | 0.0219 | -1.04 | -0.653 | 0.567 | 1.09 | 1.48 | 0.655 | 0.146 | 0.0226 | -1.76 (inactive)
O=C(O)[C@@H]1C[C@@H]2C(=O)N3CCC[C@H]3C(=O)N2[C@@H]1c1ccc(O)cc1 | -0.0352 | 0.309 (inactive) | 0.0927 | -0.0126 | 0.579 | 0.538 | 0.619 | 0.721 | 0.931 | 0.878 | 2.3 | 0.258 | 0.251 | -0.0516 | 1.42 | 1.07 | -0.269 | 0.824 | 0.0465 | -0.985 (inactive)
C=CCC(OC(C)=O)[C@@H]1[C@@H](N(Cc2cccc3ccccc23)C(=O)Cc2ccc(OC)cc2)c2cc(OCCCO)ccc2N1C(=O)c1ccc(-c2ccccc2)cc1 (stereo not given in full) | 0.249 | -0.166 (inactive) | -0.0647 | -0.0895 | -0.0283 | 0.917 | 0.181 | -0.189 | 0.0133 | -0.285 | -0.328 | -0.127 | 0.0862 | 0.701 | 0.662 | 0.394 | 0.0256 | -0.47 | 0.297 | 0.828 (inactive)
C#Cc1cc2ccccc2oc1=O | 0.683 | 0.207 (inactive) | -0.437 | -0.126 | 0.637 | 0.688 | 0.216 | 0.343 | -2.62 | -0.486 | -0.314 | -0.451 | -0.393 | -1.03 | -2.22 | -1.39 | -1.14 | -1.58 | -1.12 | -2.39 (inactive)
NCCCCCNC(=O)[C@@H]1C[C@@H]2C(=O)N[C@@H](CCCCN)C(=O)N2[C@@H]1c1ccc(O)cc1 | -0.321 | 0.562 (inactive) | 0.353 | -0.0162 | 0.635 | 2.38 | 0.103 | 1.3 | 1.38 | 1.15 | 1.98 | 1.23 | 0.294 | 0.782 | 1.42 | 1.74 | -0.862 | 1.57 | 1.14 | -0.364 (inactive)
Cc1ccc(S[C@]2(C(=O)NCCN3CCOCC3)CC(=O)N(Cc3ccccc3Cl)[C@@H]2c2ccc(CO)cc2I)cc1 | 0.243 | 0.555 (inactive) | 0.0226 | 0.584 | 0.805 | 2.75 | 1.49 | 0.653 | -0.35 | -0.763 | -0.882 | -0.227 | 1.09 | -0.646 | -0.349 | 0.388 | 1.08 | -1.57 | 0.498 | -0.43 (inactive)
CC[C@@H]1C=C(C(=O)O)[C@H](c2ccccc2)N1S(=O)(=O)c1ccc(C)cc1 | 1.08 | -0.12 (inactive) | 0.191 | 0.0167 | 0.8 | 2.24 | 1.38 | 0.95 | -0.535 | 1.12 | 2.57 | 1.17 | 0.178 | 0.594 | -0.0393 | -0.241 | -0.719 | 0.362 | 1.05 | 1.09 (inactive)
CC(C)c1ccc(NN2C(C(O)c3ccc(F)cc3)C=CC3C(=O)N(c4ccccc4)C(=O)C32)cc1 (stereo not given) | 0.839 | 0.131 (inactive) | 0.378 | 0.0147 | 0.378 | 2.79 | 0.846 | 1.31 | -0.0773 | 1.1 | 0.651 | 1.24 | 0.515 | 0.989 | 1.16 | -0.15 | -0.559 | 0.138 | 0.886 | -2.01 (inactive)
